Measured values: PubChem BioAssay (NCI)
The panel holds about 79,000 compounds, 15% with a hit somewhere; the sample as a whole holds those more often. Cut-off read from the data, not from the text of the source: active = growth inhibition above about 70%; inactive = the rest. Where a SMILES comes first, the peptide text is derived from it. The star is where a group is joined. Cbz = O=C(OCc1ccccc1)*; OBn = c1ccc(CO*)cc1

How the values were obtained:
[1] = NCI Yeast Anticancer Drug Screen. Data for the rad50 strain (AID 155);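 note: 0% = growth of vehicle-only cultures of the same strain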; conditions: S. cerevisiae rad50 strain growth inhibition; at 50.0 µM; hits give high values
Outline: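 DNA repair mutant yeast, compound exposure, growth read-out; inhibition is taken relative to vehicle.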

[2] = NCI Yeast Anticancer Drug Screen. Data for the mec2-1 strain (AID 157); conditions: S. cerevisiae mec2-1 strain, at 50.0 µM, hits give high values
Outline: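 Cells of the genetically defined mec2-1 yeast strain are incubated with test compound. Inhibition of growth is calculated against vehicle-treated controls.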

[3] = NCI Yeast Anticancer Drug Screen. Data for the sgs1 mgt1 strain (AID 161);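 note: 0% = growth of cultures given vehicle only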; conditions: S. cerevisiae sgs1 mgt1 strain, at 50.0 µM, hits give high values
Outline: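 Read-out: growth inhibition vs vehicle controls. Cells: mutant yeast strain deficient in DNA damage repair.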

[4] = NCI Yeast Anticancer Drug Screen. Data for the cln2 rad14 strain (AID 165);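 note: 0% = growth equal to vehicle treated cultures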; conditions: S. cerevisiae cln2 rad14 strain, at 50.0 µM, hits give high values
Outline: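 The screen exposed genetically defined yeast (cln2 rad14) to test compounds and scored growth inhibition relative to vehicle-treated controls.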

[5] = NCI Yeast Anticancer Drug Screen. Data for the bub3 strain (AID 167); conditions: S. cerevisiae bub3 mutant strain, at 50.0 µM, hits give high values
Outline: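 In this screen, a yeast mutant lacking normal mitotic checkpoint function is challenged with compound. Relative growth versus vehicle gives the inhibition value.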

[6] = NCI Yeast Anticancer Drug Screen. Data for the mlh1 rad18 strain (AID 175); conditions: S. cerevisiae mlh1 rad18 strain growth inhibition; at 50.0 µM; hits give high values
Outline: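 Compound-treated yeast growth, normalised to vehicle controls. Strain bears defined DNA repair mutations.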

Measured: growth inhibition

CCCS(=O)(=O)N/N=C(\C)c1cccs1
inactive: [1] 3.65% | [2] -8.1% | [3] 3.25% | [4] -35.5% | [5] 1.35% | [6] -4.2%

Nc1[nH]n(-c2ccccc2)c(=O)c1/C=N/C(=S)NC1CCCCC1
inactive: [1] -79% | [2] -43.7% | [3] -61% | [4] -63.2% | [5] -47.8% | [6] -67.9%

Cc1ccnc(=O)[nH]1
inactive: [1] -2.45% | [2] -0.2% | [3] 11.8% | [4] 8.45% | [5] 1.75% | [6] 29.9%

CN(Cc1cccc(Cl)c1)C(=O)Nc1ccccc1Cl
inactive: [1] -1.25% | [2] 48.8% | [3] 47.5% | [4] -21% | [5] 34.6% | [6] 53.4%

O=CN1CCN(C=S)CC1
inactive: [1] -14% | [2] -10.2% | [3] -9.9% | [4] 3.75% | [5] 2.6% | [6] -15.4%

[Cl][Pt+2][Cl].[NH-]CC(C[NH-])(Cc1ccccc1)Cc1ccccc1
inactive: [1] -0.55% | [2] -13.9% | [3] -2.2% | [4] 15.1% | [5] -18.2% | [6] -38.6%

Cn1cnc([N+](=O)[O-])c1Sc1ccncc1S(N)(=O)=O
inactive: [1] -5.65% | [2] -14.4% | [3] 0.2% | [4] 2.1% | [5] 6.5% | [6] -9.15%

O=C(O)C1C(CCl)=C1CCl
inactive: [1] -15.8% | [2] 20.7% | [3] 2.35% | [4] -11.3% | [5] 4.7% | [6] -2.9%

Cc1ccc(C(=O)Nc2ccc(CP(=O)(O)O)cc2CP(=O)(O)O)cc1NC(=O)Nc1cc(C(=O)Nc2ccc(CP(=O)(O)O)cc2CP(=O)(O)O)ccc1C
inactive: [1] -10.8% | [2] -5.45% | [3] -12.1% | [4] -0.25% | [5] 0.4% | [6] 9.65%

O=C(c1ccc(Cl)cc1)c1ccc2ccccc2c1
inactive: [1] -5.3% | [2] -8.6% | [3] 5.35% | [4] -3.4% | [5] 7.8% | [6] 4.1%

O=C(O)C(O)c1cccc([N+](=O)[O-])c1 (stereo unspecified)
inactive: [1] 11.1% | [2] 11.7% | [3] -8.8% | [4] -7.05% | [5] -32.2% | [6] -12.9%

CO/C=C1/CCc2c(ccc3cc(OC)ccc23)C1=O
inactive: [1] -1.5% | [2] -8.75% | [3] 10.5% | [4] -0.8% | [5] 3.2% | [6] -6.55%

CCCCOC(=O)NC(=O)c1cn(CCSCCOC(=O)NCCCCCCNC(=O)OCCSCCn2cc(C(=O)NC(=O)OCCCC)c(=O)[nH]c2=O)c(=O)[nH]c1=O
inactive: [1] -15.2% | [2] -12.5% | [3] -9.55% | [4] 2.15% | [5] -15.9% | [6] -15.4%

O=S(O)c1cc(Cl)c(O)c(Cl)c1
inactive: [1] -7.1% | [2] 1.3% | [3] -7.05% | [4] -37.5% | [5] -5.1% | [6] -2.75%

O=C1c2ccccc2Cc2ccc(O)cc21
inactive: [1] 47.1% | [2] 21.3% | [3] 11.1% | [4] 10.3% | [5] 11.8% | [6] 10.8%

CCCCOCCOC(=O)CCCCCC1C=CCCC1 (stereo unspecified)
inactive: [1] 10.8% | [2] 8.4% | [3] 8.65% | [4] -18.6% | [5] -8.35% | [6] 4.95%

O=C(NC(CO)C(=O)N1CCCC1C(=O)OCc1ccccc1)OCc1ccccc1 (stereo not drawn) (Cbz-Ser-Pro-OBn; configuration not given here)
inactive: [1] 8.55% | [2] 7% | [3] 7.05% | [4] 23.9% | [5] 4.45% | [6] 7.6%

CCC(CC)C(O)CCCN(C)C (stereo unspecified)
inactive: [1] 33.6% | [2] 21.8% | [3] 31.2% | [4] 12.8% | [5] 1.65% | [6] 24.1%

Nc1ncnc2nc(I)[nH]c12
inactive: [1] -1.45% | [2] 1.25% | [3] -4.55% | [4] -6.75% | [5] 26.7% | [6] 7.3%

O=c1[nH]cc(Cl)cc1[N+](=O)[O-]
inactive: [1] 10.8% | [2] 3.95% | [3] -1.4% | [4] 2.3% | [5] -17.8% | [6] 1.7%

COC(=O)/C(C#N)=C/c1ccco1
inactive: [1] -34% | [2] 6.65% | [3] -14.2% | [4] 2.5% | [5] -2.05% | [6] -21.6%

NNC(=O)c1cccc(C(=O)NN)n1
inactive: [1] 6.25% | [2] 4.9% | [3] 8.55% | [4] 5.85% | [5] 31.1% | [6] 15.1%

CCOP(=O)(OCC)C1C(C)N1C(=O)Nc1ccccc1 (stereo unspecified)
inactive: [1] 1.4% | [2] -4.15% | [3] -8.1% | [4] 5% | [5] -11.7% | [6] -17.4%

CO[C@@]12C[C@@H](C)[C@]34O[C@H]3C[C@]3(C)O[C@]43CC1=C(C)C(=O)O2
inactive: [1] 10.2% | [2] 1.2% | [3] 23.6% | [4] 7.5% | [5] 28.4% | [6] -64%

CCOC(=O)Nc1ccc(C2OCCS2)cc1 (stereo unspecified)
inactive: [1] 1.05% | [2] -21.6% | [3] 9.45% | [4] -0.65% | [5] -19.8% | [6] 10.2%

O=C(O)COc1ccccc1P(=O)(c1ccccc1)c1ccccc1
inactive: [1] 23.1% | [2] 17.4% | [3] 9.7% | [4] 35.8% | [5] 22.4% | [6] 23%

NCCCNCCCCN1CCOC1=O
inactive: [1] 2.8% | [2] 1.65% | [3] -3.1% | [4] -6.6% | [5] -11.3% | [6] -17.9%

N#Cc1sc2c(c1O)c(=O)n(-c1ccccc1)c(=S)n2-c1ccccc1
inactive: [1] -40.9% | [2] -36.9% | [3] -37.3% | [4] -23.1% | [5] -54.9% | [6] -47.8%

CCCCCCCC(=O)OCC1OC(n2cc(F)c(=O)[nH]c2=O)C(NC(=O)OCc2ccccc2)C(OC(=O)CCCCCCC)C1O (stereo unspecified)
inactive: [1] 20.2% | [2] 4.05% | [3] 13.4% | [4] 14.3% | [5] 0.35% | [6] 38.3%

Cc1ccc2c(c1)C1(c3ccccc3)Oc3ccc(C)cc3C(c3ccccc3)(O2)O1
inactive: [1] 12.2% | [2] 5.75% | [3] 10.7% | [4] 25.3% | [5] -4.9% | [6] -7.2%

Clc1cnnc2nc[nH]c12
inactive: [1] -10.8% | [2] -7.4% | [3] -24.2% | [4] -28.1% | [5] -15.8% | [6] -23.2%

COc1ccc(NCC(=O)Nn2c(-c3ccccc3)nc3ccccc3c2=O)cc1
inactive: [1] -37% | [2] -48.2% | [3] 4% | [4] 0.4% | [5] 4.15% | [6] -18.4%

NC(Cc1ccccc1)C(=O)NCC(=O)NC(Cc1ccccc1)C(=O)NCC(=O)O (stereo unspecified) (H-FGFG-OH; configuration not given here)
inactive: [1] -4.35% | [2] -4.15% | [3] -7.95% | [4] -36.4% | [5] -4.7% | [6] 4.2%

CC(C)(C)OC(=O)NC(CC(N)=O)C(=O)O (stereo unspecified)
inactive: [1] 23.1% | [2] -6% | [3] 8.9% | [4] -33.5% | [5] -6.45% | [6] 10.7%

C(=C\c1ccc(OCc2ccccc2)cc1)/c1ccc(OCc2ccccc2)cc1
inactive: [1] -5.5% | [2] -13.7% | [3] -13.6% | [4] -7.6% | [5] -24.6% | [6] -26%

NC(Cc1ccccc1)(C(=O)O)C(=O)O
inactive: [1] -12.7% | [2] 1.45% | [3] -11.4% | [4] -31.8% | [5] -22.1% | [6] 15.7%

O=[N+]([O-])c1ccc(F)c(Cl)c1
inactive: [1] -10.7% | [2] -25.1% | [3] -1.6% | [4] 4.55% | [5] 9.3% | [6] -7.25%

CC1(C)CCCCC1=O
inactive: [1] -0.15% | [2] -1.8% | [3] 7.1% | [4] 22.1% | [5] 26.1% | [6] -14.3%

C=C(C)C(O)CC(C)C (stereo unspecified)
inactive: [1] -8.6% | [2] 13.9% | [3] -15.2% | [4] 7.65% | [5] 2.95% | [6] 0.2%

Cc1nn(-c2ccccc2)c2c1N=C(C(=O)O)CC(c1ccccc1)=N2
inactive: [1] 18.7% | [2] 25.9% | [3] 23.9% | [4] 28.1% | [5] 16.7% | [6] 13.8%

CCOC(=O)c1cnc2ccccc2c1N=[N+]=[N-]
inactive: [1] -0.9% | [2] 27.8% | [3] 25.5% | [4] -34% | [5] 40.5% | [6] 29.9%
